Screening data deposited in PubChem by several laboratories.
BJeLR lethal – kills HRASV12-expressing BJeLR cells | 300,000 tested, 0.17% active | inhibition, % (concentration not given with the values) | AID 1554 | BJeLR (HRASV12) viability, CellTiter-Glo ATP luminescence, 48 h; in the data active = inhibition above about 50%
PfHsp40 rescue – rescue of PfHsp40-mediated yeast toxicity | S. cerevisiae expressing PfHsp40, growth rescue, ATP luminescence | AID 504582 | growth rescue, % at 12.5 µM | 340,000 tested, 0.68% active; in the data active = growth rescue above about 28%, passing the limit was not always enough;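 note: yeast W303a lacking pdr1 and pdr3 grown in galactose medium; growth measured after three days at 30 °C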
3CLpro inhibitor – SARS-CoV 3CLpro protease inhibition; P0C6X7; recombinant SARS-CoV 3CLpro, quenched FRET peptide cleavage; inhibition, % at 6 µM; 290,000 tested, 0.14% active; in the data active = inhibition above about 12%
RN4220 kill – S. aureus RN4220 growth inhibition; inhibition, % (concentration not given with the values); OD600, 16 h; AID 1259311; 330,000 tested, 0.33% active; in the data active = inhibition above about 85%;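 note: plate controls were untreated cells for no effect and reference antibiotic for full effect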
Sa ugtP lethal – growth inhibition of S. aureus ugtP deletion strain. 330,000 tested, 0.54% active. S. aureus RN4220 ugtP deletion, OD600 growth, 16 h. growth inhibition, % (concentration not given with the values). AID 1259309; in the data active = growth inhibition above about 68%;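 note: plate controls were untreated wells for no effect and antibiotic for full effect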
* marks the source's active call; other numbers are inactive results; · = no result shown. Rows were chosen to be rich in hits. Some 1.3% of all compounds tested hit in one or more screens of this group.

SMILES	BJeLR lethal	PfHsp40 rescue	3CLpro inhibitor	RN4220 kill	Sa ugtP lethal
O=C(c1ccc(NC(=S)Nc2ccc(Cl)c(Cl)c2)cc1)N1CCCC1	-1	0	-1	101*	100*
CCOc1ccc(NC(=O)Cn2sc3nc(C)cc(C)c3c2=O)cc1	-5	74*	-1	1	7
Cc1ccc(CONC(=O)c2ccc([N+](=O)[O-])cc2)cc1	·	38*	·	3	-1
COc1cc2c(cc1OC)/C(=C/C(=O)c1ccc(C)cc1)NCC2	0	1	-2	0	4
O=C(C1COc2ccccc2O1)N1CCN(c2ccccc2F)CC1 (stereo unspecified)	-3	0	3	1	14
O=C(Oc1ccc(Cl)c2cccnc12)c1ccco1	2	7	2	91*	5
CC(C)CC(=O)NC(=S)Nc1ccc(S(=O)(=O)Nc2nccs2)cc1	-6	0	1	2	92*
CCc1ccc(S(=O)(=O)N(C(=O)c2ccncc2)c2ccc(OC(=O)c3ccncc3)cc2)cc1	-19	234*	0	5	4
COc1ccc(Cl)cc1CN1CCOCC1	-2	-2	-1	4	5
CCC(C)C(=O)Nc1ccc(S(=O)(=O)Nc2nccs2)cc1 (stereo unspecified)	-1	0	-8	6	16
COc1cccc(C(=O)ON=C(C)c2cnccn2)c1	·	·	·	11	5
CCn1cc2c(c1-c1cccc(C)c1)c(=O)n(C)c(=O)n2C	14	0	2	3	3
Cc1ccc(C(=O)NNC(=O)c2cccc(S(=O)(=O)N3CCOCC3)c2)cc1	·	-2	·	4	-4
COc1ccccc1C(=O)NC(CCSC)C(=O)NNC(=O)c1ccc(F)cc1 (stereo unspecified)	-4	1	-7	2	12
O=C(c1ccc(CS(=O)c2cccc(Cl)c2)o1)N1CCOCC1 (stereo unspecified)	-13	-1	-7	2	7
Brc1ccc(OCc2ccccc2)c(CNCc2ccncc2)c1	7	122*	-6	6	-3
CCOc1cc(C(C(=O)NCC2CCCO2)N(C(=O)Cn2nnc3ccccc32)c2ccc(NC(C)=O)cc2)ccc1O (stereo unspecified)	7	1	10	3	1
COc1ccc(N(Cc2cc3cc(OC)ccc3[nH]c2=O)S(=O)(=O)c2ccc(NC(C)=O)cc2)cc1	15	0	0	3	3
COc1cc(Cl)c(C)cc1NC(=O)CSc1ccc(C)cc1	-1	-1	4	5	10
CCCCN(CC)S(=O)(=O)c1ccc(C(=O)Nc2nnc(-c3ccccc3Cl)o2)cc1	1	-1	-4	100*	100*
Oc1c(CN2CCN(c3ccccc3)CC2)cc(Br)c2cccnc12	77*	1	-1	19	-2
O=C(Nc1nnc(Cc2ccc(Cl)cc2)s1)c1cccs1	-9	0	-8	4	1
CCCCCCCCCCOC(=O)Cn1c(COc2ccc(Cl)cc2)[n+](C)c2ccccc21	-7	7	5	·	·
CCCCCCn1c(=O)c(C(=O)Nc2cnccn2)c(O)c2ccccc21	-13	-2	1	35	92*
Cc1noc(C)c1C(=O)NCC(=O)Nc1ccccc1Br	·	0	·	6	4
SMILES	BJeLR lethal	PfHsp40 rescue	3CLpro inhibitor	RN4220 kill	Sa ugtP lethal
Cc1nc2ccc(Cl)cc2[nH]1	·	0	·	5	11
CCOC(=O)C1CCN(c2c(C(=O)c3ccccc3)cnc3ccc(CC)cc23)CC1	10	1	1	39	94*
Fc1ccc(COc2ccccc2CNCc2ccncc2)cc1	-6	-1	0	6	-3
Cc1occc1C(=O)N/N=C/c1ccc(-c2ccccc2)cc1	62*	-1	-6	·	·
COc1ccc(C2NN=C(c3c[nH]c4ccccc34)C2O)cc1 (stereo unspecified)	-4	0	-5	·	·
O=C(Nc1cc(Oc2ccc(Cl)cc2)cc([N+](=O)[O-])c1)c1ccco1	-5	352*	1	-8	-20
O=[N+]([O-])c1cc(Br)cc(/C=N/n2cnnc2)c1O	3	204*	-1	·	·
CC(=O)NC(c1cccc([N+](=O)[O-])c1)c1ccc2cccnc2c1O (stereo unspecified)	35	194*	6	·	·
Cc1cccc(NC(=S)N(C)Cc2cn(C)c3ccccc23)c1	2	0	-2	5	6
CCN(CC)S(=O)(=O)c1ccc(N2CCOCC2)c(NC(=O)C(=O)c2c(-c3ccccc3)cc3ccccn23)c1	-8	130*	-1	21	-14
C[C@H](O)[C@H]1CC[C@H]2[C@@H]3CCC4=CC(=O)CC[C@]4(C)[C@H]3CC[C@]12C	7	158*	-5	·	·
CN(C)S(=O)(=O)c1cccc(-n2sc3ccccc3c2=O)c1	·	7	-4	-5	2
Cc1oc2c(c1C(=O)NCc1cccnc1)C(=O)c1ccccc1C2=O	76*	·	4	91*	88
COC(=O)C1=C(N)c2c(F)cccc2C1(C#N)c1ccccc1 (stereo unspecified)	1	2	0	7	-1
COc1cc(N=Nc2ccc3ccccc3c2)ccc1O	3	153*	0	6	94*
O=C(COC(=O)/C=C/c1cccc(Br)c1)NC1CC1	·	-2	·	-1	0
COc1ccc(N(C(=O)c2ccc(Br)o2)C2C=CS(=O)(=O)C2)cc1 (stereo unspecified)	4	-1	-1	6	0
CC(C)CC(=O)NC(=S)Nc1ccccc1C(F)(F)F	0	1	-2	1	71
Cc1ccc(S(=O)(=O)N(C)C)cc1NC(=O)COc1ccc(-c2nnco2)cc1	11	0	-1	7	2
C=CCNC(=O)C1CC1(c1cccc(C)c1)c1cccc(C)c1 (stereo unspecified)	-6	·	·	2	-6
CC=C(C)C(=O)OC1c2c(ccc3ccc(=O)oc23)OC1C(C)(C)OC(=O)C(C)=CC (stereo unspecified)	·	·	·	-4	97*
COc1ccccc1Oc1c(C)oc2cc(OC(=O)N(C)C)ccc2c1=O	-8	93*	-1	0	6
CC1=NNC(=O)/C1=C\c1cn(-c2ccccc2)nc1-c1cccs1	56*	-1	-2	-4	-10
Cc1ccc(-c2nc(P(=O)(c3ccccc3)c3ccccc3)c(N3CCOCC3)o2)cc1	0	0	4	-1	-8
CCc1c(C)c(C#N)c2nc3ccccc3n2c1N(C)C	·	1	0	1	2
SMILES	BJeLR lethal	PfHsp40 rescue	3CLpro inhibitor	RN4220 kill	Sa ugtP lethal
CCCN(CCC)S(=O)(=O)c1ccc(C(=O)Nc2nnc(-c3cccc(OC)c3)o2)cc1	21	-2	5	99*	100*
O=C(NNC(=O)c1cc(Br)ccc1O)c1csc(N2CCOCC2)n1	·	76*	·	·	·
CC(C)=CCc1c2c(c3occ(-c4ccc(O)c(O)c4)c(=O)c3c1O)C=CC(C)(C)O2	·	4	·	·	·
O=C(O)c1cccc(-n2sc3ccccc3c2=O)c1	·	52*	·	·	·
Cc1cc(C)c(S(=O)(=O)NC2CC3CCC2C3)c(C)c1 (stereo unspecified)	-1	64*	7	-2	8
COc1ccccc1C(=O)NC(CCSC)C(=O)NNC(=O)c1ccccc1O (stereo unspecified)	·	98*	·	13	9
